# Data: the supplement of paper PMC6555819
# Assays:
# Assay in all cases: PBM binding z-score (relative to random genomic background probes); higher = stronger binding; sequences stand for … in GC…GCGATTGACAGCGTAGAATGAAGG
# [1] = system: FXR:RXRa (NR concentration 270 nM, RXRa partner concentration 90 nM)
# In short: (§1)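 Ligand-free nuclear receptor dimers were applied to custom Agilent 4×180K protein-binding microarrays whose double-stranded probes carried direct-repeat seeds, single-nucleotide variants, half-site ablations and random human genomic background sequences in 34-nt variable regions. Incubation lasted 1 h. Binding z-scores were computed against the random background probes from regression-normalized fluorescence.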
# [2] = system: LXRa:RXRa (NR concentration 270 nM, RXRa partner concentration 90 nM)
# In short: as §1
# [3] = system: LXRa homodimer (NR concentration 270 nM)
# In short: as §1
# [4] = system: LXRb:RXRa (NR concentration 270 nM, RXRa partner concentration 90 nM)
# In short: as §1
# [5] = system: LXRb homodimer (NR concentration 270 nM)
# In short: as §1
# [6] = system: PPARa:RXRa (NR concentration 270 nM, RXRa partner concentration 90 nM)
# In short: as §1
# [7] = system: PPARg:RXRa (NR concentration 180 nM, RXRa partner concentration 90 nM)
# In short: as §1
# [8] = system: PPARg:RXRa 270nM:90nM, anti-RXR (NR concentration 270 nM, RXRa partner concentration 90 nM)
# In short: as §1
# [9] = system: PPARg:RXRa 30nM:10nM, anti-RXR (NR concentration 30 nM, RXRa partner concentration 10 nM)
# In short: as §1
# [10] = system: PPARg:RXRa 90nM:30nM, anti-RXR (NR concentration 90 nM, RXRa partner concentration 30 nM)
# In short: as §1
# [11] = system: PPARg:RXRa DBDmut IVT, anti-RXR (DBD mutation: RXRa K156A/R161A, NR concentration 270 nM, RXRa partner concentration 90 nM)
# In short: as §1
# [12] = system: PPARg:RXRa IVT, anti-PPARg (NR concentration 270 nM, RXRa partner concentration 90 nM)
# In short: as §1
# [13] = system: PPARg DBDmut:RXRa IVT, anti-PPARg (DBD mutation: PPARg1 K132A/R137A, NR concentration 270 nM, RXRa partner concentration 90 nM)
# In short: as §1
# [14] = system: PPARg DBDmut IVT, anti-PPARg (DBD mutation: PPARg1 K132A/R137A, NR concentration 270 nM)
# In short: as §1
# [15] = system: PPARg homodimer (NR concentration 180 nM)
# In short: as §1
# [16] = system: PXR:RXRa (NR concentration 270 nM, RXRa partner concentration 90 nM)
# In short: as §1
# [17] = system: PXR homodimer (NR concentration 270 nM)
# In short: as §1
# [18] = system: RARa:RXR (NR concentration 270 nM, RXRa partner concentration 90 nM)
# In short: as §1
# [19] = system: RARa homodimer (NR concentration 270 nM)
# In short: as §1
# [20] = system: RARb:RXRa (NR concentration 270 nM, RXRa partner concentration 90 nM)
# In short: as §1
Sequence,PBM binding z-score [1],PBM binding z-score [2],PBM binding z-score [3],PBM binding z-score [4],PBM binding z-score [5],PBM binding z-score [6],PBM binding z-score [7],PBM binding z-score [8],PBM binding z-score [9],PBM binding z-score [10],PBM binding z-score [11],PBM binding z-score [12],PBM binding z-score [13],PBM binding z-score [14],PBM binding z-score [15],PBM binding z-score [16],PBM binding z-score [17],PBM binding z-score [18],PBM binding z-score [19],PBM binding z-score [20]
CGTCCAAGGTCATAGGAGGTCGGTGAAGACAGAT,7.17,6.22,1.31,4.11,0.234,5.36,4.31,4.86,1.6,3.35,2.55,3.51,-0.173,0.224,2.9,6.03,1.77,4.4,0.95,4.89
AGAACGAGCGCAATGAGTTGATAGCACGGGTGGC,-0.384,-0.917,-0.672,-1.03,-0.728,-0.619,0.568,-0.754,-0.641,-0.779,-0.343,-0.563,0.051,-0.552,0.0308,-0.486,-0.247,-0.449,-0.49,-0.312
ATTGAAAGGTCGTGAGGTGAGTATACAGAAAGGC,5.67,4.67,0.73,3.49,1.2,5.38,4.88,5.01,2.23,3.64,0.728,3.15,1.53,1.68,2.07,3.07,0.914,4.27,1.15,4.3
CGTCCAAGGTCAATGCTAGGTCAGAGAAAGCATT,6.97,5.95,2.67,4.32,0.8,5.25,4.39,4.86,1.59,3.76,3.57,3.92,0.456,-0.0823,4.96,4.85,1.92,5.99,1.27,5.25
ATCGAAAGGTCGACGAGGTGACTATACACCGTTT,4.76,3.44,0.283,3.17,0.252,4.53,3.26,3.2,1.22,2.33,1.03,2.4,1.08,0.608,1.89,3.44,0.829,3.99,0.449,4.01
CTACCAAGGTGGACAAGGTCGTTGATTACTATTC,0.175,0.496,0.259,0.805,-0.653,0.861,0.061,0.155,-0.189,-0.0308,0.0779,0.0174,-1.17,0.143,0.0242,1.28,0.687,1.16,0.219,0.561
ATCGAAATGTCGAGGTGAGTATAGAGAAAGGGAA,0.0498,-0.124,-0.716,-0.253,-0.363,0.204,0.315,0.0336,0.162,0.363,-0.755,0.414,0.309,0.489,-0.704,-0.204,-0.513,0.129,-0.696,0.538
CGAACCAGGTCAAGGACAGTGAATCTCCGCACGC,4.75,2.98,0.32,2.36,-0.00984,4.52,4.96,4.26,1.28,3.31,4.75,5.44,0.626,1.5,2.06,2.01,0.853,3,0.303,4.04
ATACCAAGGTGATCGTGTGGTCGTTGATACTAAC,0.493,0.0735,-0.0332,0.23,-0.176,0.206,0.285,0.406,-0.115,-0.212,0.658,0.953,0.0763,0.561,0.519,0.0212,-0.0663,0.0038,0.00751,0.737
TCATATATGTAAAAGGTGAAAGTCGGTGTGGTAA,0.511,1.25,-0.0169,1.75,0.0133,3.72,5.15,6.15,5.45,7,2.46,2.83,0.873,0.794,1.98,1.21,-0.143,1.85,1.14,1.9
AGTCAAAGTTCACTAGGTGACGTAAGATTCAGCT,5.44,5.36,3.15,3.09,0.835,5.06,7.82,7.04,3.81,6.5,3.75,6.05,1.29,0.955,3.29,4.22,2.57,3.34,1.67,4.87
CCTACTAGGTCATGGTCAGCTAATCTACAGTATG,3.8,2.57,0.658,2.06,0.291,4.33,6.76,5.84,3.38,4.97,7.3,7.42,2.12,1.91,2.59,1.5,0.291,2.45,0.932,3.92
CCTTACGGGTCACTGACAGGTTATAGTATTTGGA,5.25,4.01,0.456,3.4,0.163,4.95,4.75,4.34,1.8,2.96,3.44,3.9,0.845,0.452,2.3,3.46,0.317,4.47,0.728,3.93
TTACCAAGGTGAGAGGTCGTTGATGCACGCCTTG,1.86,1.62,0.0582,1.46,-0.758,3.59,6.22,6.4,4.84,6.5,1.49,4.04,0.616,0.0764,1.63,2.47,0.681,3.06,-0.505,2.33
TCTAGCAGGCTAGAGGGTCACTCAAGAGGTACGG,1.01,0.938,-0.529,0.868,-1.08,2.4,1.05,2,1.9,1.98,0.497,0.41,-0.174,-0.574,0.731,1.48,-0.354,2.02,-0.017,1.93
CCGACTAGGGCATAAGGTTACCATAAGCCAGCCC,0.247,2.13,-0.18,1.02,-0.736,2.19,2.8,3.77,1.43,3.27,4.2,3.79,-0.186,-0.826,1.57,0.295,-0.287,1.7,-0.466,1.86
ATATGTAGGTTATCGGGACATTCAGTTTGCGCAT,0.568,0.813,0.715,0.858,0.692,3.3,5.05,4.45,2.25,3.45,7.42,6.98,2.35,2.08,2.64,0.647,1.45,0.532,1.55,1.06
ATATGTAGGTTATCGCGTCATTCAGTTTGCGCAT,0.694,1.01,0.372,1.1,0.647,3.31,3.86,3.94,1.41,3.08,7.52,6.92,1.88,2.41,0.975,0.655,0.292,0.918,0.606,0.976
CCTACTGTGCCAAAGGTCATTGATTCCAATGCTC,5.48,5.82,5.32,5.34,2.14,6.17,11.4,9.67,9.47,10.3,5.24,5.97,0.578,0.496,4.4,5.42,2.77,5.77,2.56,4.63
CGAACTAGGTCATCCAGGACAGTGAATACATTGA,4.28,2.79,0.603,2.04,0.134,4.91,7.69,6.5,4.15,6.05,8.1,8.47,3.54,2.16,1.36,2.06,1.61,2.38,0.896,3.91
ACTAGTTGGTCAGCCGAGGTCACACACAATTCGG,3.43,3,2.4,3.32,0.882,3.85,2.34,2.6,0.926,2.06,1.8,3.12,0.481,1.14,3.29,5.43,2.13,5,1.82,3.58
CGTCCAAGGTCAGAGAGGTCAGTTAATGCCGAGT,6.19,5.39,3.93,4.99,0.784,4.72,3.34,4.09,0.894,2.9,3.01,3.3,0.545,0.19,6.18,6.24,12.6,5.94,3.51,5.22
CCGAGTAGGTTATGTGGCATTCAGGCAACGGTGA,0.192,0.353,0.0932,0.0215,-0.284,0.798,0.853,1.85,-0.095,0.651,3.28,2.2,-0.431,-0.42,0.696,-0.298,-0.313,-0.131,0.978,0.573
CTAACTAGGTCAAAGGTCAAAGTCGAGCCAACCA,8.53,7.32,5.19,7.21,2.96,7.74,14,11.2,13.1,13.2,9.01,9.15,2.95,1.6,4.42,7.03,1.84,8.76,2.8,5.8
ACTAGCAGGCCAAGTCTGGGTCACTCAAACAAAG,0.226,0.263,0.0484,0.796,-1.12,2.38,0.901,1.28,0.18,0.56,2.25,3.03,-0.209,-0.38,0.811,0.664,-0.106,1.59,-0.573,1.75
TCAAACAGGTGAAGGTAACTCAGGTACGCAGTCG,1.02,1.85,0.0857,1.22,-0.218,1.61,0.959,2.43,4.26,3.48,3.03,1.6,0.098,0.184,0.662,0.812,0.0874,1.19,0.552,1.26
GGAACGAGGGCAATTTGATAGCAGAGTTTGATGG,0.502,0.242,-0.405,0.427,-0.315,1,1.04,0.751,0.15,0.401,3.43,2.2,-0.942,-0.307,0.234,0.484,0.475,0.401,-0.342,1.64
GCTAATAGTTGAAAGGGCAACCGAATGATTCTCG,0.971,1.16,-0.065,1.09,-0.087,2.85,3.03,4.2,2.1,3.9,0.302,1.27,-0.057,-0.27,0.836,0.859,-0.00303,1.61,0.745,2.21
ATATGTAGGTTACATCCGGGACATTCAGGCTATG,0.396,2.2,0.343,1.11,0.574,3.44,5.41,4.47,1.95,3.37,7.57,7.46,4.54,2.06,1.33,0.599,0.5,0.964,0.969,1.08
